The values that follow come from PubChem BioAssay (NCI).

This is part of a sample that, as a whole, favours compounds with a hit. Of some 83,000 tested, about 20% had one in any assay.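 Cells were grown in 96-well plates and exposed to the test compound at a single concentration for 48 hours; results are reported as percent growth, with values below 10 considered active.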 Unmarked numbers belong to inactive results. Active and inactive are the calls of the source.

Common to all, as to experiment: NCI-60 one-dose screen, 48 h (100 = growth as untreated, 0 = no growth, -100 = all killed)
What all share (conditions): 10 µM unless noted

For assay [1], the system named is T-47D breast.
The test system of assay [2] is BT-549 breast.
Assay [3] relates to MDA-MB-435 melanoma.
Assay [4] relates to SW-620 colon.
Assay [5] has as its system HCT-116 colon.
The test system of assay [6] is HCC-2998 colon.
Assay [7] relates to KM12 colon.
In assay [8] the test system is MCF7 breast.

Take `CC(C)CCC(=O)[C@@H](C)[C@H]1[C@@H](OC2OCC(O)C(O)C2NS(C)(=O)=O)C[C@H]2[C@@H]3CC=C4C[C@@H](O)CC[C@]4(C)[C@H]3CC[C@]12C` (stereo not given in full): the growth in assay [1] was 43.6%; in assay [2] it was 22%; in assay [3] it was 1.92% (active); in assay [4] it was 11.9%; in assay [5], 24.9%; in assay [6], 67.2%. In assay [7], the growth was 47%.

On to `COc1cc(Nc2ncccc2/C=C/C(=O)c2cc(OC)c(OC)c(OC)c2)cc(OC)c1OC`, for which the growth in assay [1] is 34.1%; in assay [2], 100%; in assay [3], 61.4%; in assay [4], 71.9%; in assay [5], 60.6%; in assay [6], 93.5%. The growth in assay [7] was 71.1%.

`ClC1=NC(Cl)C(Cl)=N/C1=N\c1ncn[nH]1` (stereo not given): the growth is -38.3% (active) in assay [1]; 91.4% in assay [2]; -78.7% (active) in assay [4]; 5.67% (active) in assay [8]; -70.2% (active) in assay [5]; 53.6% in assay [6]. Moreover, in assay [7], the growth is 26.4%.

Take `c1ccc(-c2ccc(-c3ccccc3)[nH]2)cc1`: the growth in assay [1] was 89.6%; in assay [2] it was 99.8%; in assay [3], 97.9%; in assay [4] it was 105%; in assay [5] it was 92.7%; in assay [6], 99.9%. Moreover, the growth in assay [7] was 97%.

Regarding `CCN(CC)c1ccc(/C=C2/NC(=O)NC2=O)cc1`, the growth in assay [1] was 16.2%; in assay [2], 38.9%; in assay [4], 29%; in assay [8], 6.89% (active); in assay [5] it was 20.2%; in assay [6], 39.5%. Also, the growth in assay [7] was 20.5%.

Regarding `CN1CCCN(CCNc2nccc(-c3c(-c4cccc(O)c4)nc4sccn34)n2)S1(=O)=O`, the growth was 60.7% in assay [1]; 62.9% in assay [2]; 11% in assay [3]; 71% in assay [4]; 21.2% in assay [5]; 74.8% in assay [6]. In addition, the growth in assay [7] was 64.8%.

`COc1ccc(C(=O)OC2C(OC3C(O)COC(O[C@H]4C[C@H]5[C@@H]6CC=C7C[C@@H](O)CC[C@]7(C)[C@H]6CC[C@]5(C)[C@H]4[C@H](C)C(=O)CCC(C)C)C3OC(C)=O)OCC(O)C2O)cc1` (stereo not given in full): the growth was 2.99% (active) in assay [1]; -8.64% (active) in assay [2]; -57.3% (active) in assay [4]; -30.8% (active) in assay [8]; 1.33% (active) in assay [5]; 52.9% in assay [6]. Also, in assay [7], the growth was 24.1%.

Take `CC(SC(C)C(=O)N/N=C/c1cccc(Cl)c1)C(=O)N/N=C\c1cccc(Cl)c1` (stereo not given): the growth in assay [1] was 87.8%; in assay [2] it was 102%; in assay [4] it was 27.7%; in assay [8], 49.1%; in assay [5], 2.39% (active); in assay [6], 96.5%. Also, the growth in assay [7] was 71.7%.

Regarding `COc1cc(CN2CCC(N3CCCC3=O)c3ccccc32)cc(OC)c1OC` (stereo not given), the growth in assay [1] is 68.3%; in assay [2] it was 124%; in assay [3] it was 90.4%; in assay [4], 92.3%; in assay [5], 68.8%; in assay [6] it was 93.2%. In addition, the growth in assay [7] is 97.1%.

In the case of `CCOC(=O)Nc1ccc2nc(N3CCCCCC3)sc2c1`, the growth in assay [1] was 41.6%; in assay [2], 65.7%; in assay [3], 7.4% (active); in assay [4] it was 24.5%; in assay [5], 27.9%; in assay [6], 50.3%. For the same compound, the growth in assay [7] was 21.6%.

`O=C(O/C(=C/c1ccccc1)C(F)(F)F)c1ccccc1`: the growth was 101% in assay [1]; 105% in assay [2]; 113% in assay [4]; 102% in assay [8]; 105% in assay [5]; 102% in assay [6]. Besides, the growth in assay [7] is 99.4%.

For `COc1cc(OC)c(C(=O)/C=C/c2cccc(OC(C)=O)c2)cc1CC=C(C)C`, the growth in assay [1] is 52.3%; in assay [2], 81.8%; in assay [3], 73.6%; in assay [4], 35.5%; in assay [5], 47.1%; in assay [6] it was 72.9%. Also, in assay [7], the growth is 68.8%.

In the case of `OC(CCCCCCCCC(O)CN1CCc2ccccc2C1)CN1CCc2ccccc2C1` (stereo not given), the growth in assay [1] is 99.6%; in assay [2] it was 101%; in assay [3] it was 99.8%; in assay [4] it was 104%; in assay [5], 98%; in assay [6], 102%. Further, in assay [7], the growth is 106%.

As to `COc1cccc(N2CCN(c3ncnc4cc[nH]c34)CC2)c1`, the growth in assay [1] is 20.4%; in assay [2], 42.9%; in assay [3], 42.6%; in assay [4], 90.6%; in assay [5], 35.8%; in assay [6], 62.7%. The growth in assay [7] is 71.8%.

On to `COC(=O)CSc1ccc(Cl)cc1`, for which the growth is 98.7% in assay [1]; 105% in assay [2]; 107% in assay [3]; 106% in assay [4]; 95.5% in assay [5]; 97.4% in assay [6]. Also, in assay [7], the growth is 111%.

Regarding `CN(C)c1nc(-c2cccs2)n2nc(-c3ccc(Cl)cc3)cc2n1`, the growth in assay [1] is 30.7%; in assay [2], 68.7%; in assay [4], 56.8%; in assay [8] it was 66.2%; in assay [5], 6.95% (active); in assay [6] it was 48.9%. For the same compound, the growth in assay [7] was 72.5%.

In the case of `COc1ccc(NC(=O)Cn2c(=O)sc3c(-c4ccc(Cl)cc4)cc(-c4ccc(Cl)cc4)nc32)cc1`, the growth is 79.9% in assay [1]; 87.6% in assay [2]; 102% in assay [3]; 99.6% in assay [4]; 88.1% in assay [5]; 104% in assay [6]. Also, the growth in assay [7] was 99.7%.

On to `C=CCCCCOc1cccc(/C=C2\N=C3SCCCN3C2=O)c1`, for which the growth in assay [1] was -2.85% (active); in assay [2], 94.4%; in assay [3], 106%; in assay [4] it was 103%; in assay [5] it was 86.2%; in assay [6] it was 100%. Moreover, in assay [7], the growth is 98.4%.

Regarding `COc1cc(-c2nn(C(=O)NCCN3CCN(C)CC3)cc2-c2ccncc2)ccc1Cl`, the growth in assay [1] is 62.2%; in assay [2] it was 88.1%; in assay [3] it was 80.4%; in assay [4] it was 111%; in assay [5], 76.9%; in assay [6], 93.7%. In assay [7], the growth is 96.4%.

In the case of `Cc1cc(Nc2c3ccccc3nc3ccccc23)ccc1NS(C)(=O)=O`, the growth in assay [1] was 45%; in assay [2], 78.7%; in assay [3], 36.8%; in assay [4], 21.8%; in assay [5], 13.7%; in assay [6], 50.8%. In addition, in assay [7], the growth is 40.5%.

As to `COc1ccc(C2c3cccn3-c3ccccc3N2C(C)=O)cc1` (stereo not given), the growth in assay [1] was 103%; in assay [2] it was 95.4%; in assay [4], 85.5%; in assay [8], 116%; in assay [5] it was 97.8%; in assay [6], 90.4%. For the same compound, the growth in assay [7] was 80.2%.

In the case of `COc1ccc(/C=C/C(=O)CCC(=O)O)cc1OC`, the growth in assay [1] was 93.1%; in assay [2] it was 109%; in assay [3], 106%; in assay [4] it was 105%; in assay [5], 104%; in assay [6], 125%. The growth in assay [7] is 103%.

Turning to `O=C1C=CN2C(=O)CC=CC2[C@@H]1O` (stereo not given in full), the growth in assay [1] is 90.4%; in assay [2], 102%; in assay [3] it was 124%; in assay [4] it was 111%; in assay [5], 96.5%; in assay [6], 114%. Besides, the growth in assay [7] is 105%.

On to `CNCCCn1c2c(c3ccc(Cl)cc3c1=O)C(=O)c1cc(OC)cnc1-2`, for which the growth in assay [1] is 40%; in assay [2], 45.9%; in assay [4] it was -63.6% (active); in assay [8] it was -45.4% (active); in assay [5] it was -81.4% (active); in assay [6], 71.3%. Also, the growth in assay [7] was 40.7%.

As for `CC(C)(C)OC(=O)N1CCCN(CCNc2nccc(-c3c(-c4cccc(O)c4)nc4sccn34)n2)S1(=O)=O`, the growth is 86.6% in assay [1]; 54.1% in assay [3]; 131% in assay [4]; 97.8% in assay [8]; 81.7% in assay [5]; 108% in assay [6]. Besides, the growth in assay [7] was 111%.

In the case of `CC(=O)CC(c1ccc([N+](=O)[O-])cc1)c1c(O)c2ccccc2oc1=O` (stereo not given), the growth in assay [1] was 95.7%; in assay [2], 88.5%; in assay [4], 101%; in assay [8], 102%; in assay [5], 101%; in assay [6], 105%. Also, the growth in assay [7] was 98.5%.

Regarding `COc1cc(OC)cc(-c2ccc(-c3ccc(C(=N)N)s3)s2)c1`, the growth was -70.2% (active) in assay [1]; -81.9% (active) in assay [3]; -69.2% (active) in assay [4]; -72.8% (active) in assay [8]; -73.5% (active) in assay [5]; -71.7% (active) in assay [6]. In addition, the growth in assay [7] is -73.3% (active).

As for `COc1cc(C2CC(c3ccc(C)cc3)=NN2C=O)ccc1Oc1nc2c(c(=O)n(C)c(=O)n2C)n1C` (stereo not given), the growth is 80% in assay [1]; 97.9% in assay [2]; 102% in assay [4]; 77.1% in assay [8]; 81.8% in assay [5]; 77.9% in assay [7].

For `Nc1ncnc2c1N=C(c1ccc3c(c1)OCO3)CC(c1ccc(Cl)cc1)N2` (stereo not given), the growth was 55.8% in assay [1]; 81.2% in assay [2]; 79.9% in assay [4]; 56.6% in assay [8]; 87.3% in assay [5]; 71.7% in assay [7].

Consider `Oc1ccccc1-c1nnc(COc2ccc(Cl)cc2Cl)o1`, for which the growth in assay [1] was 42.6%; in assay [2], 63.3%; in assay [4] it was 51.2%; in assay [5], 18.2%; in assay [6], 76.8%; in assay [7], 41.5%.

With `Cn1c(-c2ccccc2)cc(=O)n1-c1ccccc1`, the growth in assay [1] was 102%; in assay [2], 110%; in assay [4] it was 117%; in assay [5] it was 100%; in assay [6], 100%; in assay [7], 103%.

With `COc1ccc2c(c1)C1=NN(C(=O)CO)[C@H](c3ccc(OC(F)(F)F)cc3)[C@@H]1CC2`, the growth in assay [1] was 82.1%; in assay [3], 116%; in assay [4] it was 109%; in assay [8] it was 83.2%; in assay [5] it was 92.5%; in assay [6], 91.9%. In assay [7], the growth was 102%.
